Experimental data as given in PubChem BioAssay AID602399 (Sanford-Burnham Center for Chemical Genomics, 2012).
In all, about 360,000 compounds went through this assay and about 2,800 (0.78%) were called active. Only a selection was taken, and actives are over-represented in it overall. Values without a mark were called inactive. No stated cut-off is given here; in the data, active means inhibition above about 26%; inactive means the rest.

Each molecule was assayed on Nicotinate-nucleotide adenylyltransferase NadD (Staphylococcus aureus N315) (assay: S. aureus NadD enzyme activity blockers – biochemical, colorimetric, uHTS, primary screen (AID 602399)). Conditions: purified NadD enzyme, colorimetric absorbance read-out; at 20 µM; active compounds read high.

| SMILES | inhibition |
| --- | --- |
| CCC/C=C(\CCC)C(NC(=O)Cc1ccccc1)c1ccc(C(=O)OC)cc1 (stereo not given) | 10.4% |
| Cc1ccc2nc(SCC(=O)N3CC(C)OC(C)C3)nc(=O)n2c1 (stereo not given) | -2.71% |
| Cc1nc(N)nc(Cl)c1CCC1OCCO1 | -2.19% |
| CCOC(=O)C(Sc1ncc(C#N)c(N)n1)C(C)C (stereo not given) | 2.12% |
| CCC(NC(=O)c1cc(COc2ccc(F)c(F)c2)on1)c1ccncc1 (stereo not given) | 48.1% (active) |
| Cc1ccnc2nc(C(=O)Nc3nnc(-c4ccccc4)o3)nn12 | -3.89% |
| Cc1nn2c(c1-c1ccccc1)N=C(c1ccco1)CC2c1ccccc1 (stereo not given) | 35.5% (active) |
| CN(C)c1nc(=Nc2cccc(Cl)c2)ss1 | 3.08% |
| Cc1ccc(Cn2nnc3c(=O)[nH]c(C4CCN(S(=O)(=O)/C=C/c5ccccc5)CC4)nc32)cc1 | 31.1% (active) |
| Cc1csc(NC(=O)CSc2ccc(-c3ccc(F)cc3)nn2)n1 | 0.514% |
| O=C(COC(=O)c1ccc(Oc2ccccc2)cc1)Nc1nnc(-c2ccccc2)o1 | 47.6% (active) |
| Cc1ccc(NC(=O)CCNC(=O)c2ccc([N+](=O)[O-])cc2)cc1S(=O)(=O)N1CCOCC1 | 0.847% |
| O=c1oc(-c2ccco2)nc2sc3c(c12)CCCCC3 | -5.51% |
| O=S(=O)(c1ccc(Cl)cc1)N1CCCN(c2ccc(C(F)(F)F)cn2)CC1 | -6.85% |
| Cc1ccc2nc(/C(C#N)=C\c3ccc(OC(=O)c4cccs4)cc3)[nH]c2c1 | 40.4% (active) |
| CS(=O)(=O)N(CC(=O)N1CCCCCC1)c1cccc(Cl)c1Cl | -9.97% |
| O=C(NCc1ccccc1Cl)c1ccc2c(=O)n(CC3CCCO3)c(=S)[nH]c2c1 (stereo not given) | -3.54% |
| COc1ccc(Cl)cc1S(=O)(=O)N1CCC(O)(c2ccc(Cl)cc2)CC1 | -4.67% |
| O=C1NC[C@H](Cc2ccc(O)cc2)N(C[C@@H]2CCCN2C[C@H](Cc2ccccc2)N2C[C@H](Cc3ccccc3)N(CC3CCCCC3)C(=O)C2=O)C1=O | 38.8% (active) |
| CC1(C)OC(=O)C2=C(C[C@@H](C3CC3)O[C@H]2c2ccc(Cl)cc2)O1 | -7.37% |
| O=C(COC(=O)CCCNC(=O)c1ccc(Cl)cc1)Nc1cc(Cl)ccc1Cl | -4.1% |
| FC(F)(F)C1CCCN(c2nsc3ccccc23)C1 (stereo not given) | 34.7% (active) |
| CCCCN(C(=O)c1ccc(S(=O)(=O)N2CCOCC2)cc1)C1CCS(=O)(=O)C1 (stereo not given) | -1.78% |
| CCOC(=O)/C=c1\s/c(=C\c2ccc(C#N)cc2)c(=O)n1CC(=O)Nc1cccc(C)c1C | 32.6% (active) |
| CNC[C@H]1Oc2c(NC(=O)C3CCCCC3)cccc2C(=O)N([C@H](C)CO)C[C@@H]1C | 0.223% |
| CC(C)(C)C(=O)CCN1C(=O)C2(OCCO2)c2ccccc21 | -0.902% |
| N#C/C(C(=O)N1CCOCC1)=C1/SC(Cc2ccc(F)cc2)C(=O)N1c1ccccc1 (stereo not given) | 5.64% |
| COC(=O)c1ccc(COc2ccc(/C=C/C(=O)c3ccc(OC)c(CSCC(=O)O)c3)cc2OC)cc1 | 20.9% |

| SMILES | inhibition |
| --- | --- |
| C=CC(=O)Nc1ccc(Nc2ccnc(Nc3ccc(N4CCN(C)CC4)cc3)n2)cc1 | 42.6% (active) |
| Cc1ccc(-c2nn(-c3ccccc3)cc2/C=C2\SC(=S)N(CCCCCC(=O)O)C2=O)o1 | 34.1% (active) |
| COc1cc(-c2nnn(CC(=O)NCc3ccccc3)n2)cc(OC)c1OC | 1.36% |
| CCOc1ccc(/C(O)=C2\C(=O)C(=O)N(c3ccc(OC)cc3)C2c2ccccc2[N+](=O)[O-])cc1 (stereo not given) | -0.376% |
| O=C(CSc1nnc(-c2cnccn2)n1Cc1ccco1)c1ccc(Cl)c(Cl)c1 | 10.3% |
| Cc1cc(O)c(Sc2ccccc2)c(=O)o1 | -2.78% |
| O=[N+]([O-])c1ccccc1/C=N/n1c(COc2ccccc2)n[nH]c1=S | 4.33% |
| CCCCCCC(=O)Nc1nc(C)c(-c2csc(Nc3cc(Cl)ccc3OC)n2)s1 | 33% (active) |
| Cc1cccc(C)c1NC(=O)C1(C)c2cccc[n+]2CC(=O)N1Cc1cccs1 (stereo not given) | 6.36% |
| O=C1OC(NC(=O)c2ccccc2)C(N2CCOCC2)=C1Cl (stereo not given) | -2.17% |
| Cc1ccc2nc(-c3ccco3)c(Cc3cccc(Cl)c3)n2c1 | 2.81% |
| CC(C)(C)c1ccc(C(=O)N2CCC(C(=O)N3CCCCC3)CC2)cc1 | -0.861% |
| Cc1ccc(Cc2nnc(SCC(=O)Nc3ccccc3C)[nH]c2=O)cc1 | 2.18% |
| COc1cc(Cl)cc(C2NC(=O)NC(C)=C2C(=O)NCc2ccccc2)c1O (stereo not given) | -2.49% |
| CC(=O)NS(=O)(=O)c1ccc(N/C(N)=N/c2nc(C)cc(C)n2)cc1 | 4.03% |
| CN(C)c1ccc(/C=N/NC(=O)c2ccc(Cn3cc(Br)cn3)o2)cc1 | 4.66% |
| CCCCc1cc(=O)oc2c(C)c(OCC(=O)N3CCC(C(N)=O)CC3)ccc12 | -1.4% |
| CCOC(=O)C(C)n1nc(-c2ccccc2)c2ccccc2c1=O (stereo not given) | 4.56% |
| Cn1c2c(c(=O)n(C)c1=O)[C@@H]1c3c(ccc4ccccc34)OC[C@@H]1CO2 | 1.89% |
| C=CCOc1cccc(C2C(C(=O)c3ccc(C)o3)=C(O)C(=O)N2c2nnc(C)s2)c1 (stereo not given) | 12.2% |
| CC(C)c1ccc2c(c1)c(SC(C)(C)C)c(CC(C)(C)C(=O)O)n2Cc1ccc(Cl)cc1 | 31.8% (active) |
| COC(=O)c1ccc2nc(-c3ccccc3)c(Cc3ccc(OC)cc3C)n2c1 | 10.9% |
| C=CCOc1cccc(C2C(C(=O)c3ccc(C)o3)=C(O)C(=O)N2CCN2CCOCC2)c1 (stereo not given) | 6.48% |
| COc1cccc(-n2c(=S)sc3c(=O)n(-c4ccccc4C)c(SCC(=O)O)nc32)c1 | -0.498% |
| O=C(Cc1ccc(-n2c(=O)[nH]c3ccccc3c2=O)cc1)N1CCN(c2cccc(Cl)c2)CC1 | 6.86% |
| CCn1cc(C(=O)NCC2CCCO2)c(=O)c2cc(S(=O)(=O)N3CCCCC3)ccc21 (stereo not given) | 8.79% |
| CSc1nsc(SC)c1NC(=O)OC1CCCCC1 | -1.66% |
